Source: PubChem (National Center for Advancing Translational Sciences (NCATS))
Only some compounds are listed: those with a hit (about 9.4% of all), similar ones and a draw of the others.
AMA1-RON2 inh: qHTS for Inhibitors of AMA1-RON; Towards Development of Antimalarial Drug Lead: Primary Screen | Plasmodium falciparum AMA1 (3D7) - RON2 peptide interaction | AlphaScreen AMA1-biotinylated RON2 peptide binding | Potency, µM (doses to about 58.2 µM), hits mostly inhibitors | 360,000 tested, 0.2% active | AID 720542, 2013; also: nearly all actives have a fitted effect of over 45% in size
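AMA1 (3D7) with his tag at 25 nM final met compounds first, then biotinylated RON2 peptide at 25 nM; detection used donor plus acceptor beads, 10 µg/mL apiece, read by AlphaScreen after 30 min at room temperature.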
Pf growth 96h: Primary qHTS for delayed death inhibitors of the malarial parasite plastid, 96 hour incubation | P. falciparum luciferase reporter growth, 96 h | Potency, µM (doses to about 28.7 µM), usual class: inhibitors | 320,000 tested, 6.9% active
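Plates of compound plus infected erythrocytes (2% hematocrit, 0.05% parasitemia final) incubate 96 hours, 37 C, 5% CO2. Detection reagent added; reduced luminescence from the parasites' luciferase reporter flags inhibition.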
SARS PLpro yeast: qHTS of Yeast-based Assay for SARS-CoV PLP | Potency, µM (highest dose often 32.9 µM), actives largely listed as activators | 330,000 tested, 0.19% active | S. cerevisiae expressing SARS-CoV PLpro, growth rescue | AID 485353, 2010; calls by dose curve; also: nearly all actives have a fitted effect of over 55% in size
Pf growth 48h: Primary qHTS for delayed death inhibitors of the malarial parasite plastid, 48 hour incubation. 310,000 tested, 5.9% active. P. falciparum luciferase growth in erythrocytes, 48 h. Potency, µM (top dose mostly 28.7 µM), most hits filed as inhibitors
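Here the parasites carry a stable luciferase gene and grow inside erythrocytes in Albumax-based RPMI medium with compound for one erythrocytic cycle. Activity is scored as loss of luminescent signal.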
Large screens that a line does not name were inactive. Unless noted, calls follow the shape of the dose curve; as a rule, active = well fitted curve in the direction sought with a large enough effect; inconclusive = small, poorly fitted or top-dose-only effect, or another doubt; inactive = no such curve, though single readings can be large; an effect the other way counts as inactive or inconclusive.

C/C(=N\NC(=O)c1nnn(-c2nonc2N)c1CN(C)c1ccccc1)c1ccc(O)cc1	none
COc1ccc(NC(=O)Cc2nnc(SCC(=O)NC3CCCC3)n2C)cc1	none
CCn1c2ccccc2c2cc(NC(=O)c3cccc(OC)c3)ccc21	Pf growth 48h inconclusive
COc1ccccc1Nc1nc(-c2cccnc2)cs1	none
O=c1cc(C(F)(F)F)[nH]c2ccccc12	Pf growth 96h inconclusive
CCOC(=O)c1sc(NC(=O)CN2C(=O)NC3(CCCCCCC3)C2=O)c(C(=O)OCC)c1C	Pf growth 96h 9.28µM, Pf growth 48h 8.28µM
CCOc1ccc(/C=N/OCC(=O)NC(c2ccccc2)c2ccccc2)cc1	Pf growth 96h 9.3µM, Pf growth 48h 7.4µM
O=C(Sc1cccc2cccnc12)c1ccccc1Br	Pf growth 96h 4.7µM, Pf growth 48h 1.3µM (no result: AMA1-RON2 inh)
CC1Sc2ccc(S(=O)(=O)N3CCC(C(=O)NCc4ccc(Cl)cc4)CC3)cc2NC1=O (stereo not drawn)	Pf growth 48h 10µM
COc1ccc(C2CC(O)(c3ccccc3)Oc3cc(OC)c(OC)c(OC)c32)cc1 (stereo not drawn)	Pf growth 96h 10.4µM, Pf growth 48h 10.4µM
Cc1ccc(SCCNC(=O)c2ccc(C)c(S(=O)(=O)Nc3ccccc3C)c2)cc1	Pf growth 48h inconclusive
CCS(=O)c1scc(-c2ccc(Cl)cc2)c1C#N (stereo not drawn)	none
Cc1ccc(NC(=O)c2ccc(-n3cccn3)c([N+](=O)[O-])c2)cc1	Pf growth 96h inconclusive
O=C(NCCCN1CCCC1=O)Nc1ccc(Br)cc1Cl	Pf growth 96h 10µM
CC(OCC(O)CN1CCCCC1CCO)c1ccc(Cl)cc1 (stereo not drawn)	none
Cc1ccc(C(=O)OCC(=O)c2ccc(CC(=O)N3CCOCC3)s2)cc1C	Pf growth 96h inconclusive, Pf growth 48h inconclusive
C/C(=N/NC(=S)Nc1cccc(C)c1)c1cccc([N+](=O)[O-])c1	Pf growth 48h 11.7µM
COc1ccccc1N1CCN(C(c2ccc(N(C)C)cc2)c2nnnn2CCc2ccccc2)CC1 (stereo not drawn)	AMA1-RON2 inh 20µM, Pf growth 96h inconclusive, Pf growth 48h 9.3µM
CC1(C)CC(n2c(NCCO)nc3c(c2=O)C2(CCCC2)Cc2ccccc2-3)CCO1 (stereo not drawn)	none (no result: Pf growth 48h)
CCOc1ccc(-c2c(C(=O)N/N=C/c3ccc(C)s3)nnn2-c2nonc2N)cc1	Pf growth 96h inconclusive
COc1cccc(OC)c1C(=O)NNC(=O)c1cccc(COc2ccc3c(c2)CCC3)c1	Pf growth 48h 2.33µM
CCOc1cc(NC(=O)c2ccccn2)c(OCC)cc1NC(=O)c1cccc(C)c1	Pf growth 96h 11.7µM
Nc1ccc(-c2nc3nc(N)nc(N)c3nc2-c2ccc(N)cc2)cc1	Pf growth 96h inconclusive, Pf growth 48h 10.4µM
CCOC(=O)N1CCc2c(sc(NC(=O)c3ccc(Cl)s3)c2C(N)=O)C1	Pf growth 96h 13µM, Pf growth 48h inconclusive (no result: AMA1-RON2 inh, SARS PLpro yeast)
CN1/C(=C/C(=O)CSc2ccccc2C(=O)O)C(C)(C)c2ccccc21	none
COc1ccc(/C=C/C(=O)Nc2ccc(N3CCOCC3)cc2)cc1	none
CC(c1nnc(SCC(=O)N(C)C2CCS(=O)(=O)C2)n1-c1ccccc1)N(C)C (stereo not drawn)	none
O=C(O)c1cc(-c2ccc(Cl)s2)[nH]n1	none
CC1(c2ccccc2)NC(=O)N(CC(=O)Nc2nc(-c3ccccn3)cs2)C1=O (stereo not drawn)	Pf growth 96h inconclusive
Cc1cc(Nc2ccc(F)c(Cl)c2)n2nc(C)nc2n1	Pf growth 48h 3.3µM
CC(C)C[C@H]1CN=C(Nc2ccccc2)N1CCCC1CCCC1	Pf growth 96h 12µM, Pf growth 48h inconclusive
COC(=O)C1=C(C)NC(=O)CC1c1cccc(Cl)c1Cl (stereo not drawn)	Pf growth 96h inconclusive, Pf growth 48h 5.2µM
O.O.O.O.O.O.O.O=S(=O)([O-])[O-].[Co+2]	Pf growth 96h 1.69µM, Pf growth 48h 6.75µM (no result: AMA1-RON2 inh, SARS PLpro yeast)
Cc1ccc(C(=O)N/N=C/C2=Cc3ccccc3OC2C)cc1 (stereo not drawn)	Pf growth 96h inconclusive, Pf growth 48h inconclusive
CSc1ccc(/C=C/c2cc(=O)c3ccccc3[nH]2)cc1	Pf growth 48h 1.85µM
Cc1cc(NC(=O)CSc2nc3ccccc3cc2C#N)no1	none
C[C@H](CO)N1C[C@H](C)[C@@H](CN(C)S(=O)(=O)c2cn(C)cn2)Oc2c(NS(=O)(=O)c3ccccc3)cccc2C1=O	none (no result: Pf growth 96h, Pf growth 48h)
O=C1C2C3C=CC(O3)C2C(=O)N1Cc1ccncc1 (stereo not drawn)	none (no result: Pf growth 96h, SARS PLpro yeast, Pf growth 48h)
Cc1cccc(C)c1Nc1nnc(SCC(=O)NCc2ccco2)s1	Pf growth 96h 0.83µM, Pf growth 48h inconclusive
OC(c1ccc(Cl)cc1Cl)C(Cc1cccnc1)n1cncn1 (stereo not drawn)	Pf growth 96h 13µM, Pf growth 48h inconclusive
Cc1cccc(NC(=S)Nc2cccc3ccccc23)c1	Pf growth 96h inconclusive, Pf growth 48h 10.4µM
CCN(CC)c1ccc(NC(=S)Nc2ccc(F)cc2)cc1	AMA1-RON2 inh 31.6µM, Pf growth 48h inconclusive
O=c1[nH]c(=O)n(-c2ccccc2Cl)c(O)c1C=NCCN1CCCCC1	none
CCC12CN3CC(CC)(CN(C1)C3c1ccc(OC(C)C)cc1)C2=O (stereo not drawn)	Pf growth 96h 4.7µM, Pf growth 48h inconclusive
CN1CCN(C(=O)CCN2C(=O)/C(=C\c3ccc(Cl)cc3)SC2=S)CC1	Pf growth 96h 8.3µM
COc1ccc(C(c2nnnn2Cc2ccccc2)N2CCN(c3ccccc3)CC2)cc1 (stereo not drawn)	Pf growth 96h 13µM, Pf growth 48h inconclusive
COc1ccc(/C=N/Nc2nc(N3CCCCC3)nc(N3CCCCC3)n2)cc1[N+](=O)[O-]	Pf growth 48h inconclusive
O=C(NCCO)C(=O)Nc1cc2c3c(c1)CC(=O)N3CCC2	none
COc1cc(-c2noc(C)c2C#CC2(N)CCCCC2)cc(OC)c1OC	Pf growth 96h 1.9µM, Pf growth 48h inconclusive
CC1(c2cc([N+](=O)[O-])cc([N+](=O)[O-])c2)CC(C)(C)N(C(=O)c2ccccc2)c2ccccc21 (stereo not drawn)	Pf growth 48h 2.3µM
COc1ccc(-n2nc(C(=O)NCC(=O)NC(C)C)c3ccccc3c2=O)cc1Cl	none
CC(C)C(c1nnnn1C1CCCC1)N1c2ccccc2CC1C (stereo not drawn)	Pf growth 96h inconclusive, Pf growth 48h 3.7µM
COc1ccc(CNc2oc(C)nc2C#N)cc1	none
CCN(CC)CCNc1ccnc2cc(Cl)ccc12	Pf growth 48h 0.074µM
COc1cccc(C2/C(=C(\O)c3ccc(OC)c(OC)c3)C(=O)C(=O)N2c2cc(C)on2)c1 (stereo not drawn)	Pf growth 96h 5.2µM
CN1CCN(c2nc3c(c(=O)n(C)c(=O)n3C)n2Cc2cccc3ccccc23)CC1	Pf growth 48h 10µM (no result: Pf growth 96h)
CC1CN(S(=O)(=O)c2ccc(C(=O)Nc3nnc(-c4ccco4)o3)cc2)CC(C)O1 (stereo not drawn)	Pf growth 96h inconclusive, Pf growth 48h inconclusive
